Each compound was assayed against Pyruvate kinase PKM (Homo sapiens) (UniProt P14618) (assay: Secondary Concentration-Response Assay for Activators of Human Muscle isoform 1 Pyruvate Kinase: for Probe SAR). Conditions: purified hPK-M1, ATP production, Kinase-Glo luminescence; active means well fitted curve in the direction sought with a large enough effect; inactive means no such curve, though single readings can be large or run the other way.
Text: NIH Chemical Genomics Center [NCGC]
Matthew G. Vander Heiden, M.D., Ph.D. [Harvard Medical School, 77 Avenue Louis Pasteur, Boston, MA 02115]
Human pyruvate kinase […] (hPK-M1) enzyme was supplied as a highly purified (>95% pure) preparation from Harvard Medical School and assayed for its ability to generate ATP from ADP using phosphoenolpyruvate (PEP) as a substrate. ATP generation was detected in a coupled reaction by luciferase-mediated luminescence, an ATP-dependent process. Pyruvate kinase substrates, PEP and ADP, were present in the assay at Km and approximately 10-fold below Km respectively. The enzyme was assayed at an intermediate level of activity to screen for both inhibitors and activators.
NCGC Assay Protocol Summary for M1-isoform:
Three uL of substrate mix (at r.t.) in assay buffer (50 mM Imidazole pH7.2, 50 mM KCl, 7 mM MgCl2, 0.01% Tween 20, 0.05% BSA) was dispensed into white solid bottom 1,536 well microtiter plates so that the final concentrations of substrates in the assay were 0.1 mM ADP and 0.5 mM PEP. 23 nL of compound were delivered by a pin tool and 1 uL of enzyme mix (final concentration of 1 nM) in assay buffer (4 degree Celsius) was added. Plates were incubated at room temperature for 1 hour. Two uL of detection mix (Kinase-Glo, Promega; at 4 degree Celsius protected from light) was added and luminescence read by a ViewLux (Perkin Elmer) at 1 second exposure/plate. Data were normalized to the uninhibited (row 31). Additionally, a no enzyme and 5-fold enzyme control was dispensed in row 32, split equally between the two conditions.

Pyruvate kinase PKM (Homo sapiens), sequence (P14618 whole entry, looked up, canonical isoform): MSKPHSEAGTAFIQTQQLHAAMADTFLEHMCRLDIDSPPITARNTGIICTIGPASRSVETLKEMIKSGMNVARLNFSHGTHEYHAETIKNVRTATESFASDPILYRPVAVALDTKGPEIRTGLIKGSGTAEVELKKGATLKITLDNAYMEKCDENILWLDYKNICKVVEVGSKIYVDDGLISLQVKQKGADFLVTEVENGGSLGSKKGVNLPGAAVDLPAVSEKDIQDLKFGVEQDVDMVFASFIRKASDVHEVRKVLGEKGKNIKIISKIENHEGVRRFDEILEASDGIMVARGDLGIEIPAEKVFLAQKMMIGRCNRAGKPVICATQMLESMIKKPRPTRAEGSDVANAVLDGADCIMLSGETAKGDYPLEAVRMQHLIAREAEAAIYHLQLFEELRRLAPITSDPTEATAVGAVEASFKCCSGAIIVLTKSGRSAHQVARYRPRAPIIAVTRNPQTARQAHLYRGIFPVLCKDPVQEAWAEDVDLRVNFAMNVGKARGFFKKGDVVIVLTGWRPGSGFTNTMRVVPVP

Max response, inactive:
O=C1CCc2cc(S(=O)(=O)Nc3cc(F)cc(Cl)c3)c(F)cc2N1 1.25%
O=S(=O)(c1ccc2c(c1)OCCO2)N1CCN(S(=O)(=O)c2c(F)cccc2F)CC1 -8.27%
CC(=O)N1c2ccc(S(=O)(=O)Nc3ccc(C)c(C)c3)cc2CC1C (stereo not given) 13.1%
O=C1CCc2cc(S(=O)(=O)Nc3ccc(F)c(Cl)c3)ccc2N1 -1.6%
Cc1ccc(NS(=O)(=O)c2cc3c(cc2C)OCC(=O)N3)cc1C 2.47%
CC(C)Nc1cccc(S(=O)(=O)N2CCCN(S(=O)(=O)c3ccc4c(c3)OCCO4)CC2)c1 4.41%
Cc1ccc(N(C)S(=O)(=O)c2ccc3c(c2)CCC(=O)N3)cc1C 0.78%
CCNc1cccc(S(=O)(=O)N2CCCN(S(=O)(=O)c3ccc4c(c3)OCCO4)CC2)c1 8.55%
Cc1ccc(NS(=O)(=O)c2cc3c(cc2Cl)NC(=O)C3)cc1C 2.96%
Cc1ccc(NS(=O)(=O)c2ccc3c(c2)CCC(=O)N3)cc1C -6.39%

Reference: PubChem BioAssay AID2536 (National Center for Advancing Translational Sciences (NCATS), 2010)
